Data as given in the supplement of paper PMC10849652.
The full data set covers some 7,900 targets. This sample favours those with a hit. About 0.6% of all pairs of compound and target were hits. A number with no mark means an inactive call.

Tests used:
Assay in all cases: log2 fold change, soluble protein after heating vs DMSO (PISA); higher = thermal stabilisation; K562 cells, 10 uM, 30 min; active = over 0.2 and 3.5 SD of the protein, either way, in both replicates (recomputed)
[1] = compound: CC[C@@H]1C(=O)N(C)c2cnc(Nc3ccc(C(=O)NC4CCN(C)CC4)cc3OC)nc2N1C1CCCC1
Procedure, shortened: (§1)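 For each measurement, 10 μM compound was applied for 30 min to K562 cells at 2×10^6 cells/mL. Aliquots were heated for 3 min across 48°C-58°C, pooled, and extracted in PBS with 0.5% NP-40 at 4°C; the supernatant after 21,000xg for 90 min was soluble protein. This was quantified by TMTpro 16plex LC-MS/MS with channel sums equalised, and thermal stability was reported relative to control samples from duplicates, on a log2 fold-change scale.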

[2] = compound: CC[C@@H]1C(=O)N(C)c2cnc(Nc3ccc(C(=O)N[C@H]4CC[C@H](N5CCN(CC6CC6)CC5)CC4)cc3OC)nc2N1C(C)C [volasertib]
Procedure, shortened: as §1

[3] = compound: CC[C@H](C)N1C=C(C2=C(C=C(C=C21)C3=CN=C(C=C3)N4CCNCC4)C(=O)NCC5=C(C=C(NC5=O)C)C)C
Procedure, shortened: as §1

[4] = compound: CC[C@H](C)[C@@H](C(=O)N[C@@H]([C@@H](C)O)C(=O)N[C@@H](CC(C)C)C(=O)[C@]1(CO1)C)NC(=O)[C@H]([C@@H](C)CC)N(C)C(=O)C [epoxomicin]
Procedure, shortened: as §1

[5] = compound: CCn1c(C(=O)N(C2CC2)C2CC2)cc2c3c(ncn3C)c(Nc3cc(C)n(C)n3)nc21
Procedure, shortened: as §1

[6] = compound: CCn1cc(-c2ccnc3[nH]c(-c4cccc(CN(C)C)c4)cc23)c(-c2ccc(NC(=O)N(C)C)cc2)n1
Procedure, shortened: as §1

[7] = compound: CN(C)CC(=O)Nc1ccc2[nH]c(=O)c3ccccc3c2c1
Procedure, shortened: as §1

[8] = compound: CN(CCOC1=CC=C(C=C1)C[C@H]2C(=O)NC(=O)S2)C3=CC=CC=N3 (racemic) [rosiglitazone]
Procedure, shortened: as §1

[9] = compound: CN1C2=C(C3=C1C(=O)N(N=C3)CC4=CC(=CC=C4)N)SC(=C2)S(=O)C
Procedure, shortened: as §1

[10] = compound: CN1CCC(CNc2ccc3ncc(-c4cccc(OC(F)(F)F)c4)n3n2)CC1
Procedure, shortened: as §1

Sequence of UniProt P29692 (P29692 whole entry, looked up): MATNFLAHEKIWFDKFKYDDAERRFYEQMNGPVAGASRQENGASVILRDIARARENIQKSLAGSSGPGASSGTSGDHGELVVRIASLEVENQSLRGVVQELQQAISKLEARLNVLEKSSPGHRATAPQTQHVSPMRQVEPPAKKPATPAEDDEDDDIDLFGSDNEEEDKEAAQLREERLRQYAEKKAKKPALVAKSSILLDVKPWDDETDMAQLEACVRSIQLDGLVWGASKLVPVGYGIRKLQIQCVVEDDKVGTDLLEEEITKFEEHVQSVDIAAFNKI
Sequence of UniProt P50402 (P50402 whole entry, looked up): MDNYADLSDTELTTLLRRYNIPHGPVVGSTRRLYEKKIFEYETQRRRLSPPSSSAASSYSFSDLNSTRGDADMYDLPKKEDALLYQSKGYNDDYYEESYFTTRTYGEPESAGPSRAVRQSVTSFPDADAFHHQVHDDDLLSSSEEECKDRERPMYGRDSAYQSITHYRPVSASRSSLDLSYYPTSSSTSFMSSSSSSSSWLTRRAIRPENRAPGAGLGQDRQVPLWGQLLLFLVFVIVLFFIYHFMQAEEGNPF
Sequence of UniProt P50570 (P50570 whole entry, looked up): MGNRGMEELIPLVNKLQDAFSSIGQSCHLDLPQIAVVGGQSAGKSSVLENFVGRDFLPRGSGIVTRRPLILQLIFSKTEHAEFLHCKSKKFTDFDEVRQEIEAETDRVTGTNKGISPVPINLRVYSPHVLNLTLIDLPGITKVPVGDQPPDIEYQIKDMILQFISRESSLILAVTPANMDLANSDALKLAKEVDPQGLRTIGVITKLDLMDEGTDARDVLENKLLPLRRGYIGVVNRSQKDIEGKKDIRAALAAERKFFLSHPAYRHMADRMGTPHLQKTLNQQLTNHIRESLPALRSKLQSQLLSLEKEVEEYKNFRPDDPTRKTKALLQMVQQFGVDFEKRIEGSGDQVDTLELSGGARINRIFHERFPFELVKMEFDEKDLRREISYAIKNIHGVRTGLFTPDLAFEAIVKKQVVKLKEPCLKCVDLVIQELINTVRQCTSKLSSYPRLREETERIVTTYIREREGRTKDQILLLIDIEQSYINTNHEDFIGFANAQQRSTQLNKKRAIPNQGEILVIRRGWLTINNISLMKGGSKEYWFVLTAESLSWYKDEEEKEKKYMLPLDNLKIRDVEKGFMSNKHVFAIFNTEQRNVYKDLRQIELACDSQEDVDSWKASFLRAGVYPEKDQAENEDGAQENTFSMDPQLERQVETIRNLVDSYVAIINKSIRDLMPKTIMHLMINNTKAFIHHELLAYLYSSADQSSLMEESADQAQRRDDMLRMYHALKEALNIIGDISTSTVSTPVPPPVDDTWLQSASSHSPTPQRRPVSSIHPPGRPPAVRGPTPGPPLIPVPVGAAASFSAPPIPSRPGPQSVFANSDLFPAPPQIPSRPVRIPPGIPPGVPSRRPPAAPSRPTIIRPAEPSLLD
Sequence of UniProt O60610 (O60610 whole entry, looked up): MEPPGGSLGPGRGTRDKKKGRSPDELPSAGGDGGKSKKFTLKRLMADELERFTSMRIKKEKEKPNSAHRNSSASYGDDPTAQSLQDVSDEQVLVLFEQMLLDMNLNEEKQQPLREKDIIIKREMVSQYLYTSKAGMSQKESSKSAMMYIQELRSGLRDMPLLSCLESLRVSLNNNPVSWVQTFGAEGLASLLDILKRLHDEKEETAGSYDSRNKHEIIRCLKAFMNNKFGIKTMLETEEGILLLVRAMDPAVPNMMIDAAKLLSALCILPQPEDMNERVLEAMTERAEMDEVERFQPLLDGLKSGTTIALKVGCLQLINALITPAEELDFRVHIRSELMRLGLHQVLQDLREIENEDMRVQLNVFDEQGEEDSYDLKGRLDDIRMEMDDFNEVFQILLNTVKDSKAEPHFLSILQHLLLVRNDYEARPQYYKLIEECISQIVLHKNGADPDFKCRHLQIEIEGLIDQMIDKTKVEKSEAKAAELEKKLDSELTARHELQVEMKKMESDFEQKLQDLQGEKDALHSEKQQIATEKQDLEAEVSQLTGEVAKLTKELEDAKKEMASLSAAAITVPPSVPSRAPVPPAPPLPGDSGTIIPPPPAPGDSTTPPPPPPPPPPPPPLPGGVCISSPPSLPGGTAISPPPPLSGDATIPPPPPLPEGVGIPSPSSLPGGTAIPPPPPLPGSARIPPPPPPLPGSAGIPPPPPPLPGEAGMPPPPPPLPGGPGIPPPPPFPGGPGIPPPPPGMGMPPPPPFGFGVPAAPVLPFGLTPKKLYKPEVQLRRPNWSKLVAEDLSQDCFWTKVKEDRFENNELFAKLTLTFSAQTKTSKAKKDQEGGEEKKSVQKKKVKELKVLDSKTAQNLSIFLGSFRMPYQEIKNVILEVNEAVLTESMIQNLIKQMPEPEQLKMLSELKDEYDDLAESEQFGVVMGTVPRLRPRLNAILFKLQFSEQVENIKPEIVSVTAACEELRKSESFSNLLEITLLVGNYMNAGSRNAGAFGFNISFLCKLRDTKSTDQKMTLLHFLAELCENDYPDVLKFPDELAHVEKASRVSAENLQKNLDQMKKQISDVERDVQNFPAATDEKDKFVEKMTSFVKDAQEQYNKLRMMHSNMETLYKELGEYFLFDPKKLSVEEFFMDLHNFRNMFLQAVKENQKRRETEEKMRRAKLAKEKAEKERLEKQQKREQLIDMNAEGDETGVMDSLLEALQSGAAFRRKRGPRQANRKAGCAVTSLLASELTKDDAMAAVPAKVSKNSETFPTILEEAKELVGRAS
Sequence of UniProt Q9HBU6 (Q9HBU6 whole entry, looked up): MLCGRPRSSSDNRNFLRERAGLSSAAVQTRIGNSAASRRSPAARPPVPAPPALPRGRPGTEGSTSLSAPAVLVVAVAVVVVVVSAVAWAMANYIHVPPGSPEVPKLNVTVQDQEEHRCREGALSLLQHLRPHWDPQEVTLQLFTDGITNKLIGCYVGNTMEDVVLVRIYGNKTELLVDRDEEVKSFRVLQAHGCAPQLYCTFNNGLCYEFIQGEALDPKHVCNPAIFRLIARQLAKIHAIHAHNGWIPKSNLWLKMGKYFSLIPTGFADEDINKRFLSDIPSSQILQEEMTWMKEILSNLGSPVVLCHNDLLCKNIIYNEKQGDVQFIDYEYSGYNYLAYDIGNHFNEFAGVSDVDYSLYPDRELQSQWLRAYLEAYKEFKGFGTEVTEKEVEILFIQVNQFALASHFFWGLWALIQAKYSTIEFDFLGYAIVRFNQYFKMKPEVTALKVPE
Sequence of UniProt Q04637 (Q04637 whole entry, looked up): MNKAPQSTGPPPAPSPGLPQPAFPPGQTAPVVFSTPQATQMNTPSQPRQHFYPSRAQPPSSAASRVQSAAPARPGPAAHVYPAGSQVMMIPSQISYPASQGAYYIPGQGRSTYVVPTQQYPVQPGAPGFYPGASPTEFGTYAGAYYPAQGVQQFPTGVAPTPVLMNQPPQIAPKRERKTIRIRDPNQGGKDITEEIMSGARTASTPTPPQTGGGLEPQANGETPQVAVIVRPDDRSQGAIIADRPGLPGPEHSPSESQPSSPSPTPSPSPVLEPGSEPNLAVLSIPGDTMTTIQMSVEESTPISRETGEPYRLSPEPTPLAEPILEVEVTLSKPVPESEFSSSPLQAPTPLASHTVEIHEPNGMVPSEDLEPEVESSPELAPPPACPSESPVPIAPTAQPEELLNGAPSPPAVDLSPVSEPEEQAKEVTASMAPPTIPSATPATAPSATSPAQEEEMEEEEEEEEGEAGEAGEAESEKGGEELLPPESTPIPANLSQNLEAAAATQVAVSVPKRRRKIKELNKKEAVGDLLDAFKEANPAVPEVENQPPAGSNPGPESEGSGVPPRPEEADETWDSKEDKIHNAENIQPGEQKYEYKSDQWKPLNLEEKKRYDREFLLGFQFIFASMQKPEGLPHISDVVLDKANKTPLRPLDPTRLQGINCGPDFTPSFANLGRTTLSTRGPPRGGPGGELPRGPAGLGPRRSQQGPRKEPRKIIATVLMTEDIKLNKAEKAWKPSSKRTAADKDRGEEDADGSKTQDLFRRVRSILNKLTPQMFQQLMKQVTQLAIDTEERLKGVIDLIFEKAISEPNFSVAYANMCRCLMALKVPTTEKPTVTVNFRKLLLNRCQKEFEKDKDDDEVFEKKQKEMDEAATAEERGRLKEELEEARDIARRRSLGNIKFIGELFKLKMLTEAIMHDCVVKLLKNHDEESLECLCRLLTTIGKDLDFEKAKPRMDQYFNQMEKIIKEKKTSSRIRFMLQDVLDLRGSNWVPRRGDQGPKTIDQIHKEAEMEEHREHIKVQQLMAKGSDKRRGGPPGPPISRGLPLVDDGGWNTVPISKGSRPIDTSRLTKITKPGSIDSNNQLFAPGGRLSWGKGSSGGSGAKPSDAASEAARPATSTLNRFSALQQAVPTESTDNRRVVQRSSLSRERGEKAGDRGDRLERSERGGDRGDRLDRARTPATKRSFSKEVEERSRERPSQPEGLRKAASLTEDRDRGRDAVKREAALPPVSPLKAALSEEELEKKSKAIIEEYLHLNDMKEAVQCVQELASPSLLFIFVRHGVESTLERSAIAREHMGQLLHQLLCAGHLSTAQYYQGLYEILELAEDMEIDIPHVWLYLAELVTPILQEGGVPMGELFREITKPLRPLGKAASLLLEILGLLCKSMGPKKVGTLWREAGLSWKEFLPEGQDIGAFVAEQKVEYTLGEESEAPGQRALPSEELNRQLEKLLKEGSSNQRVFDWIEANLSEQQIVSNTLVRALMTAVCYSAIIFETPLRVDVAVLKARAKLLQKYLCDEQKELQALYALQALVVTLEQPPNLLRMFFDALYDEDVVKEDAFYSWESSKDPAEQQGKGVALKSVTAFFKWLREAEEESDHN
Sequence of UniProt Q8N128 (Q8N128 whole entry, looked up): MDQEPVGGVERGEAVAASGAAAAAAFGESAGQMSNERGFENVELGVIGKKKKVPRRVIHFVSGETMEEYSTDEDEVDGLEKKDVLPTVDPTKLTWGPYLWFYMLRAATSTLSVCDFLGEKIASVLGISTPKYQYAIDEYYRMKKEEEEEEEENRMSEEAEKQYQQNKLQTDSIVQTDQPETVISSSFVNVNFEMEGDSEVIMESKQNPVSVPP

Target	log2 fold change [1]	log2 fold change [2]	log2 fold change [3]	log2 fold change [4]	log2 fold change [5]	log2 fold change [6]	log2 fold change [7]	log2 fold change [8]	log2 fold change [9]	log2 fold change [10]
CTSV (UniProt O60911)	-0.719 (active)	-0.993 (active)	-0.054	-0.007	0.033	0.084	0.012	-0.013	-0.081	-1.29 (active)
CTNNB1 (UniProt P35222)	0.2	-0.162	-0.116	0.887 (active)	-0.027	-0.304	-0.151	0.124	-0.185	0.379
FAM177A1 isoform 2 (UniProt Q8N128)	-0.039	-0.108	0.006	0.045	-0.001	0.045	-0.012	0.012	-0.023	-0.259 (active)
DPP8 (UniProt Q6V1X1)	0.143	0.007	-0.025	-0.045	0.019	0.002	-0.057	0.02	-0.047	-0.106
FADS3 (UniProt Q9Y5Q0)	-0.02	0.095	0.013	-0.016	0.046	-0.116	-0.05	-0.019	-0.13	-0.231
ESYT1 isoform 2 (UniProt Q9BSJ8)	0.007	-0.37	0.099	0.026	-0.09	0	0.033	0.045	0.063	0.115
DNM2 (UniProt P50570)	-0.013	-0.015	0.043	0.029	-0.002	-0.091	0.037	0.05	-0.044	-0.349 (active)
DNAAF2 (UniProt Q9NVR5)	0.11	-0.113	-0.031	-0.012	0.029	0.095	0	-0.06	0.042	-0.279 (active)
EEF1D isoform 2 (UniProt P29692)	-0.089	-0.336 (active)	-0.001	0.008	-0.031	0.05	-0.022	0.019	0.015	-0.039
DHPS (UniProt P49366)	0.045	0.028	0.001	0.046	-0.002	0.014	-0.012	-0.01	-0.017	-0.049
DEGS1 (UniProt O15121)	0.061	-0.02	0.012	-0.037	-0.028	-0.168	0.068	-0.041	-0.1	0.019
ERLIN2 (UniProt O94905)	0.06	-0.057	0.054	-0.034	-0.031	0.01	-0.051	-0.01	0.096	0.008
EXOC6 (UniProt Q8TAG9)	-0.224	-0.443 (active)	0.102	-0.06	-0.051	0.014	0.033	0.009	0.06	-0.23
FAM114A2 (UniProt Q9NRY5)	-0.094	-0.136	0.046	0.052	-0.001	-0.059	0.02	0.049	-0.013	-0.29 (active)
EVC2 (UniProt Q86UK5)	-0.133	-0.003	0.078	0.097	-0.038	-0.037	-0.087	0.128	0.034	-0.293
CTSB (UniProt P07858)	-1.16 (active)	-1.72 (active)	-0.009	-0.011	0.017	-0.047	0.021	-0.007	-0.07	-0.936 (active)
CYBA (UniProt P13498)	-0.091	-0.125	-0.026	0.037	0.047	0.074	-0.02	0.058	-0.064	-0.04
DHX40 (UniProt Q8IX18)	-0.006	-0.236	0.188	-0.037	-0.074	-0.013	0.026	0.166	-0.076	-0.029
ERCC6 (UniProt Q03468)	0.072	-0.135	-0.06	0.015	0.074	-0.091	0.004	-0.221	-0.009	0.08
CTU1 (UniProt Q7Z7A3)	-0.052	-0.117	0.026	0.045	-0.017	-0.057	0.065	0.055	-0.098	-0.233 (active)
DIAPH1 (UniProt O60610)	0.012	-0.211	0.09	-0.004	-0.061	0.055	0.053	0.047	0.168	-0.012
EIF4G1 isoform 8 (UniProt Q04637)	-0.114	-0.487	0.174	0.016	-0.076	0.005	0.031	0.047	0.181	-0.425
DHCR24 (UniProt Q15392)	0.769	1.21 (active)	0.104	-0.056	-0.1	0.06	0.236	0	-0.094	0.525
EHBP1L1 (UniProt Q8N3D4)	-0.035	-0.307 (active)	0.091	0.072	0.012	-0.055	0.029	0.094	0.077	0.101
ETNK1 (UniProt Q9HBU6)	0.021	-0.24	0.021	0.157	-0.03	0.059	0.121	0	-0.14	0.041
DNAH5 (UniProt Q8TE73)	0.042	0.01	-0.079	-0.052	-0.015	-0.009	-0.031	-0.044	0.029	0.03
DBN1 isoform 3 (UniProt Q16643)	0.026	-0.189	0.089	-0.014	0.017	0.087	-0.047	-0.021	0.05	-0.011
EMD (UniProt P50402)	-0.127	-0.273 (active)	0	-0.065	-0.004	0	-0.018	-0.054	0.003	-0.078
DUS3L (UniProt Q96G46)	-0.162	-0.331 (active)	0.017	0.087	0.004	0.02	0.028	0.007	0.021	-0.04
ELOVL1 (UniProt Q9BW60)	-0.217	-0.127	-0.011	0.003	-0.044	0.032	0.116	0.002	-0.068	-0.691 (active)
